Assay [1] concerns the target CCAAT/enhancer-binding protein beta (Homo sapiens) (UniProt P17676). As to the kind of experiment: ATG_C_EBP_CIS: Attagene CIS-FACTORIAL HepG2 Assay for human CCAAT/Enhancer Binding Protein (C/EBP) beta (AID 2282927). The conditions noted are these: HepG2 Attagene cis-factorial transcription factor reporter; actives raise or lower the signal. The method in brief: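 Following a 24 h incubation with test chemical, transfected HepG2 cells yielded RNA whose reporter transcripts were quantified by RT-PCR and fluorescent capillary electrophoresis, with DMSO serving as baseline for bidirectional fitting.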

A short description of assay [2]: ATG_DR4_LXR_CIS: Attagene CIS-FACTORIAL HepG2 Assay for human Liver X Receptor (LXR), DR4 submotif (AID 2282929). The conditions noted are these: HepG2 Attagene DR4 cis-reporter, mRNA transcription; actives raise or lower the signal. The method in brief:
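After transient transfection with multiplexed cis-promoter reporter units, HepG2 cells received test chemicals for 24 h. Reporter mRNA induction, detected by fluorescence after RT-PCR and capillary electrophoresis, was scored relative to DMSO.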

A short description of assay [3]: ATG_AP_2_CIS: Attagene CIS-FACTORIAL HepG2 Assay for human Activator Protein 2 (AP-2) (AID 2282932). The conditions noted are these: HepG2 AP-2 cis-reporter, Attagene transcription factor profiling; actives raise or lower the signal. Put shortly: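 Bidirectional curve fitting against DMSO was applied to reporter mRNA signals from HepG2 cells 24 h after dosing. Cis-promoter reporter units, transiently transfected, were read by RT-PCR plus capillary electrophoresis.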

Assay [4] deals with Transcription factor E2F1 (Homo sapiens) (UniProt Q01094). As to the kind of experiment: ATG_E2F_CIS: Attagene CIS-FACTORIAL HepG2 Assay for human E2F Transcription Factor 1 (AID 2282935). The settings on record: HepG2 Attagene cis-reporter, E2F reporter RNA transcripts; actives raise or lower the signal. The method in brief: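 Multiplexed cis-reporter assay: HepG2, transient transfection, 24 h dosing, mRNA quantitation by labeled RT-PCR and CE.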
Chain of Transcription factor E2F1 (Homo sapiens) (Q01094 whole entry, looked up): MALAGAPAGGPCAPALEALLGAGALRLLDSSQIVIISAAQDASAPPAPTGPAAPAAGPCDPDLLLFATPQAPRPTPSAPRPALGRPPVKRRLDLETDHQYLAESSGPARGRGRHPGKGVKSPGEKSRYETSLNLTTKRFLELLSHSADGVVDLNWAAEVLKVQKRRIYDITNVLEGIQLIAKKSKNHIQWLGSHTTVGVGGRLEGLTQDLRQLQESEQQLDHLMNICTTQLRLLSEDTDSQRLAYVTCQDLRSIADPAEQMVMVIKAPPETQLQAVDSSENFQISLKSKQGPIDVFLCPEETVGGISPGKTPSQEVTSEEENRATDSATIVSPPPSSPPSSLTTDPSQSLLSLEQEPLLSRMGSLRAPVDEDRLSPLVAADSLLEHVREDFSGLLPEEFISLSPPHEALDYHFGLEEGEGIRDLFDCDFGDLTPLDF

The nature of assay [5]: ATG_E_Box_CIS: Attagene CIS-FACTORIAL HepG2 Assay for human Enhancer Box (E-box) (AID 2282936). The conditions noted are these: HepG2 E-box cis-reporter transcription, actives raise or lower the signal. The method in brief:
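Multiplexed CIS reporter system in transiently transfected HepG2 cells measures native transcription factor activity. Reporter RNA after 24 h exposure is profiled by RT-PCR-capillary electrophoresis.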

The nature of assay [6]: ATG_M_19_CIS: Attagene CIS-FACTORIAL HepG2 Assay for M19 Transcription Factor (Internal Marker) (AID 2282939). The conditions noted are these: HepG2 Attagene CIS-FACTORIAL M19 internal marker reporter; actives raise or lower the signal. The method in brief: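 Signals come from fluorescence of labelled reporter-specific PCR fragments resolved by capillary electrophoresis, following 24 h treatment of HepG2 cells transfected with cis-promoter reporter units; activity was fitted in both directions relative to DMSO.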

The nature of assay [7]: ATG_GLI_CIS: Attagene CIS-FACTORIAL HepG2 Assay for human Zinc Finger Protein GLI1 (AID 2282945). The conditions noted are these: HepG2, Attagene cis-factorial reporter mRNA, GLI element; actives raise or lower the signal. Put shortly:
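HepG2 cells transiently transfected with cis-promoter multiplexed reporter units report endogenous transcription factor activity. After 24 h chemical exposure, reporter mRNA was quantified by RT-PCR, 6-FAM labelling, HpaI digestion and capillary electrophoresis, with bidirectional fitting against DMSO.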

A short description of assay [8]: ATG_ISRE_CIS: Attagene CIS-FACTORIAL HepG2 Assay for human Interferon Regulatory Factor 1 (IRF1) binding to an Interferon-Stimulated Response Element (ISRE) (AID 2282948). The settings on record: HepG2 ISRE cis-reporter (Attagene), mRNA transcription readout; actives raise or lower the signal. The method in brief: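 Transfected HepG2 (multiple reporter transcription units, cis elements) dosed 24 h. RNA → oligo(dT) RT → PCR → 6-FAM primer extension → HpaI → CE. DMSO = negative control/baseline.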

The nature of assay [9]: ATG_M_32_CIS: Attagene CIS-FACTORIAL HepG2 Assay for M32 Transcription Factor (Internal Marker) (AID 2282949).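 Further: background control marker of the multiplexed CIS panel rather than a real target.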 The conditions noted are these: HepG2 Attagene cis-factorial M32 reporter, mRNA; actives raise or lower the signal. The method in brief:
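Fluorescent capillary electrophoresis peaks of HpaI-digested, FAM-labelled RT-PCR reporter products give the signal. Source: transiently transfected human liver HepG2 cells, 24 h after chemical dosing; bidirectional fitting against DMSO.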

Assay [10] in a line: ATG_PXRE_CIS: Attagene CIS-FACTORIAL HepG2 Assay for human Pregnane X Receptor Element (PXRE) (AID 2282957). The settings on record: HepG2 Attagene CIS-FACTORIAL PXRE reporter, mRNA; actives raise or lower the signal. The method in brief: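 Cis-element reporter mRNA in human hepatoma HepG2 cells is measured 24 h post-dosing by RT-PCR, primer-extension labeling and capillary electrophoresis; gain or loss of signal is fitted relative to DMSO.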

Assay [11] in a line: ATG_Sox_CIS: Attagene CIS-FACTORIAL HepG2 Assay for human SRY-box transcription factor (SOX) (AID 2282960). The settings on record: HepG2 Attagene cis-factorial SOX reporter, mRNA; actives raise or lower the signal. Put shortly: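 Using transiently transfected HepG2 cells, reporter transcription driven by cis elements was assessed 24 h after dosing. Signal was fluorescence of capillary-separated RT-PCR products, with DMSO defining baseline activity.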

For assay [12], the target named is Transcription factor Sp1 (Homo sapiens) (UniProt P08047). The experiment in a line: ATG_Sp1_CIS: Attagene CIS-FACTORIAL HepG2 Assay for human Specificity Protein 1 (Sp1) (AID 2282961). The settings on record: HepG2 Sp1 cis-reporter transcription, actives raise or lower the signal. The method in brief: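 After transient transfection of HepG2 cells with cis-promoter reporter units and 24 h chemical treatment, reporter transcripts were quantified by RT-PCR and capillary electrophoresis fluorescence. Gain- and loss-of-signal fitted against DMSO.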
Chain of Transcription factor Sp1 (Homo sapiens) (P08047 whole entry, looked up): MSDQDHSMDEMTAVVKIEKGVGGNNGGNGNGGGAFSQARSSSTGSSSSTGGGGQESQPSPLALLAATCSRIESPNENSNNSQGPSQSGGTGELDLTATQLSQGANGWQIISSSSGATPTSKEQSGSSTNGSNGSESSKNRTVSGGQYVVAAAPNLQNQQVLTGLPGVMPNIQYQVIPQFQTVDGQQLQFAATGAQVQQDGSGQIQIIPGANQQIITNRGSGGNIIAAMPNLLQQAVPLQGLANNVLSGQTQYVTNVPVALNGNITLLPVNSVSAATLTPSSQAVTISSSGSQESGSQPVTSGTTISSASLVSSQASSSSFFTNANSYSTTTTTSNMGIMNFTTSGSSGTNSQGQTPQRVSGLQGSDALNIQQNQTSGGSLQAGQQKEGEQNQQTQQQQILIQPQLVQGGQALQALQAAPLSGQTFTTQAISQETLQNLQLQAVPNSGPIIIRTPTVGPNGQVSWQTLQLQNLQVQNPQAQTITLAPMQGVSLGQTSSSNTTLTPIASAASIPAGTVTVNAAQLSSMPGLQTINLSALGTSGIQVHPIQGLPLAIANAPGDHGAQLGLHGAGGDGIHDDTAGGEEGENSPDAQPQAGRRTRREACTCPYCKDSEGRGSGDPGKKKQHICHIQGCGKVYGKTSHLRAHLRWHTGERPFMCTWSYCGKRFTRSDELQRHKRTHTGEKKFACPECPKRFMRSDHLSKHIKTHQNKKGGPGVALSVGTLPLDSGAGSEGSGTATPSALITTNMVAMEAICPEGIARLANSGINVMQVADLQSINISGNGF

Assay [13] has as its target Signal transducer and activator of transcription 3 (Homo sapiens) (UniProt P40763). The experiment in a line: ATG_STAT3_CIS: Attagene CIS-FACTORIAL HepG2 Assay for human Signal Transducer and Activator of Transcription 3 (STAT3) (AID 2282963). The conditions noted are these: HepG2, Attagene cis-factorial STAT3 reporter transcription; actives raise or lower the signal. Put shortly:
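Transcript-level reporter assay. HepG2 transient MRTU transfection, 24 h exposure, fluorescence detection after RT-PCR and CE; DMSO baseline.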

Assay [14] can be described thus: ATG_TA_CIS: Attagene CIS-FACTORIAL HepG2 Assay for human TA Basal Promoter (AID 2282964). The settings on record: HepG2 Attagene CIS-factorial TA basal promoter reporter; actives raise or lower the signal. Put shortly:
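Fluorescence from labelled RT-PCR reporter fragments, separated by capillary electrophoresis, gives the signal. Cells: HepG2 transiently carrying multiple reporter units, 24 h chemical dosing. Gain or loss relative to DMSO.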

A short description of assay [15]: ATG_TCF_b_cat_CIS: Attagene CIS-FACTORIAL HepG2 Assay for human T-Cell-Factor with beta-catenin (TCF/b-cat) (AID 2282965). The conditions noted are these: HepG2 TCF/beta-catenin cis-reporter transcription, actives raise or lower the signal. The method in brief:
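Using capillary electrophoresis as the read-out, labelled reporter cDNA fragments from transiently transfected HepG2 were sized and quantified. Exposure lasted 24 hours; activity in either direction was referenced to DMSO.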

Assay [16] in a line: ATG_TAL_CIS: Attagene CIS-FACTORIAL HepG2 Assay for human TAL Basal Promoter (AID 2282966).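 Further: background control endpoint measuring basal TAL promoter reporter mRNA not a specific factor.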 The conditions noted are these: HepG2 Attagene cis-factorial TAL promoter reporter; actives raise or lower the signal. Put shortly: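 In this cell-based multiplex, HepG2 liver cells bearing cis-promoter reporter constructs are dosed for 24 hours. Total RNA is reverse-transcribed and amplified, labelled fragments are sized by capillary electrophoresis, and signal changes are fitted bidirectionally versus DMSO.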

Assay [17] deals with X-box-binding protein 1 (Homo sapiens) (UniProt P17861). The experiment in a line: ATG_Xbp1_CIS: Attagene CIS-FACTORIAL HepG2 Assay for human X-box Binding Protein 1 (XBP1) (AID 2282972). The conditions noted are these: HepG2 XBP1 cis-element reporter, Attagene multiplex; actives raise or lower the signal. The method in brief: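 HepG2, transient MRTU transfection (cis-promoter driven), 24 h compound exposure. Total RNA → oligo(dT) RT → PCR → 6-FAM labeling → HpaI cut → CE. Bidirectional fit vs DMSO.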
Chain of X-box-binding protein 1 (Homo sapiens) (P17861 whole entry, looked up): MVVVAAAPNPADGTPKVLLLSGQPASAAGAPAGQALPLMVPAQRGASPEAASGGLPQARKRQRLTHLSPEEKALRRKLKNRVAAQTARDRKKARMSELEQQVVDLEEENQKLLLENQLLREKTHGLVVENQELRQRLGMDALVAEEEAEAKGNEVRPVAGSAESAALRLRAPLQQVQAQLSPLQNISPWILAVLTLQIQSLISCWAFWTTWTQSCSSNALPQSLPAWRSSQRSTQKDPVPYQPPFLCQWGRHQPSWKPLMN

Assay [18] has as its target Transcriptional activator Myb (Homo sapiens) (UniProt P10242). The experiment in a line: ATG_Myb_CIS: Attagene CIS-FACTORIAL HepG2 Assay for human Myeloblastosis (Myb) Proto-Oncogene Transcription Factor (AID 2282986). The settings on record: HepG2 Attagene CIS-FACTORIAL Myb reporter transcription; actives raise or lower the signal. The method in brief:
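Multiplexed cis-reporter system in HepG2: transient transfection, 24 h treatment, mRNA readout by RT-PCR and capillary electrophoresis. Both increases and decreases are scored versus DMSO negative control.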

For assay [19], the target named is Myc proto-oncogene protein (Homo sapiens) (UniProt P01106). The experiment in a line: ATG_Myc_CIS: Attagene CIS-FACTORIAL HepG2 Assay for human Myelocytomatosis (Myc) Proto-Oncogene Transcription Factor (AID 2282990). The settings on record: HepG2, Attagene cis-reporter transcription factor activity; actives raise or lower the signal. The method in brief:
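Multiplexed cis-reporter transcription in HepG2 cells after 24 h chemical treatment. Reporter mRNA measured by RT-PCR and capillary electrophoresis fluorescence; activity fitted bidirectionally against DMSO control.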

The nature of assay [20]: ATG_Oct_MLP_CIS: Attagene CIS-FACTORIAL HepG2 Assay for human Octamer-Binding Transcription Factor (Oct) (AID 2282993). The conditions noted are these: HepG2 Attagene cis-factorial Oct reporter, mRNA; actives raise or lower the signal. The method in brief: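 HepG2, transient MRTU transfection, cis promoter elements; 24 h dosing; RT-PCR/CE fluorescence read-out of reporter mRNA; fit both directions vs DMSO.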

Structures are written as SMILES. Activity calls are given as the source filed them. How the source made its calls: active means hit-call score of the fitted dose curve at least 0.9, where 1 is the maximum; inactive means score below 0.9.

For orientation: AC50 means the midpoint of the concentration-response curve, whichever way the signal moves.

Chain of Signal transducer and activator of transcription 3 (Homo sapiens) (P40763 whole entry, looked up): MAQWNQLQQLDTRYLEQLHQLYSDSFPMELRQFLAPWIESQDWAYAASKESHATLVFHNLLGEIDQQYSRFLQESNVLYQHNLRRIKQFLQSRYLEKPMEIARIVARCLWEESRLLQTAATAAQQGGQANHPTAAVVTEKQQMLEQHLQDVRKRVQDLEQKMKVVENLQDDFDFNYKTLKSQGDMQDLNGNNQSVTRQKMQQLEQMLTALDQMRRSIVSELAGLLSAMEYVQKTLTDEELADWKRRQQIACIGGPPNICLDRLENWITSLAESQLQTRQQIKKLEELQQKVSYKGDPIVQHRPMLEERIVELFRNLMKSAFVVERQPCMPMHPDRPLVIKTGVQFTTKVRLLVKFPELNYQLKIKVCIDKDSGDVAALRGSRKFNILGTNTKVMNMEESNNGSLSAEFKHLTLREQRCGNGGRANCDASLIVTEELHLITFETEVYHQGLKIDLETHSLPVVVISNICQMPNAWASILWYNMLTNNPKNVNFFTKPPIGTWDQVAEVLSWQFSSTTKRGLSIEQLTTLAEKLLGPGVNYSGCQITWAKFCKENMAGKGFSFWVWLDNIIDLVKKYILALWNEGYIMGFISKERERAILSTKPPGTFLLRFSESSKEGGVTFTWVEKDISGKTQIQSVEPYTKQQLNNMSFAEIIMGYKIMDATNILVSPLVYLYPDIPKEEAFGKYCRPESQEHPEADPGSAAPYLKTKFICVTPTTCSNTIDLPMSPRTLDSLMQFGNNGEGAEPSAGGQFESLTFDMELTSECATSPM
Chain of Transcriptional activator Myb (Homo sapiens) (P10242 whole entry, looked up): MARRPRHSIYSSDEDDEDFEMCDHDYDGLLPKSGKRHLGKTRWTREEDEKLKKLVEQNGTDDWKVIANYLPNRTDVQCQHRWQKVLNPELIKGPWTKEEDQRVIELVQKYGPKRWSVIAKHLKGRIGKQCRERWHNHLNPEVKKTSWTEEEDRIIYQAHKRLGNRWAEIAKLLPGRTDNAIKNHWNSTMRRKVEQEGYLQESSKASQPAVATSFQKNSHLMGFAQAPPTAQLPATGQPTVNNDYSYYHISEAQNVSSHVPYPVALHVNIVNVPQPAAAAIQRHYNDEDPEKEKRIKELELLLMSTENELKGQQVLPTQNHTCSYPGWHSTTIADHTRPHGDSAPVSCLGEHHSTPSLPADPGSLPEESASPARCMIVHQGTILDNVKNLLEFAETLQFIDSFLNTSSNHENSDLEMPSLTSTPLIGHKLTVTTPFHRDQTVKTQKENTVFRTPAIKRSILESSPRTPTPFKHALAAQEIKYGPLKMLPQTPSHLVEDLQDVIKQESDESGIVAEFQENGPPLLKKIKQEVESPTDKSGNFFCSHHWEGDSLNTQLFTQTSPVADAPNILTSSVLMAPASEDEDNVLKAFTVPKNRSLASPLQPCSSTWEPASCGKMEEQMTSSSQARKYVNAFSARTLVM
Chain of Myc proto-oncogene protein (Homo sapiens) (P01106 whole entry, looked up): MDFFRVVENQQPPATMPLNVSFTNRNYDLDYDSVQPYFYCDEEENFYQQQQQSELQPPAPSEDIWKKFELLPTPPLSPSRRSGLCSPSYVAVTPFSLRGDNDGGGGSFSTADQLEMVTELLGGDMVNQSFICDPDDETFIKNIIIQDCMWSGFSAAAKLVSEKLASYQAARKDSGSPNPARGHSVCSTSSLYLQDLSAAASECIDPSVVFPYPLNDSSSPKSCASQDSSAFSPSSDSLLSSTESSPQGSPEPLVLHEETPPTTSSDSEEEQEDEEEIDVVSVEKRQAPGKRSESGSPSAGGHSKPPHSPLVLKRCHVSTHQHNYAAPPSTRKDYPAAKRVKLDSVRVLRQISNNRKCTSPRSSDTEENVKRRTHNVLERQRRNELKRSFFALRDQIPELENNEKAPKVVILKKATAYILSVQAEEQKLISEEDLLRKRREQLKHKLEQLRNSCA
Chain of CCAAT/enhancer-binding protein beta (Homo sapiens) (P17676 whole entry, looked up): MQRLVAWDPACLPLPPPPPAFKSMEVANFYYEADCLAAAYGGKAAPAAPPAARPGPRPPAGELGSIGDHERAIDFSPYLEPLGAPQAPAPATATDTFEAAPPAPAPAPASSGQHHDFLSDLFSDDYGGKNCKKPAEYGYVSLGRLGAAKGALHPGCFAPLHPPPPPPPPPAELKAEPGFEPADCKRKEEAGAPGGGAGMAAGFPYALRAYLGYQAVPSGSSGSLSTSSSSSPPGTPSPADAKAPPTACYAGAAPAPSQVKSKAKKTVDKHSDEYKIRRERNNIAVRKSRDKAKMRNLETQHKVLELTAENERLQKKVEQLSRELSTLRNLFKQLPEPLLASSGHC

On to `COc1cc(OC)nc(Oc2cccc(Oc3nc(OC)cc(OC)n3)c2C(=O)O)n1`, for which the outcome in [1], in assay [2], in assay [3], in [4], in assay [5] and in assay [6] was inactive. For the same compound, the call in assay [7], in assay [8], in assay [9], in assay [11], in assay [12] and in [13] was inactive. In addition, the result in [14], in [15], in assay [16], in assay [17], in assay [18] and in [19] was inactive. The compound was classed as inactive in [20]. Further, in [10], the AC50 is 56 µM (active).

For `C=CCc1ccc(OC(=O)Cc2ccccc2)c(OC)c1`, the outcome in assay [1], in assay [2], in assay [3], in assay [4], in assay [5] and in assay [6] was inactive. The outcome in assay [7], in [8], in assay [9], in assay [11], in assay [12] and in assay [13] was inactive. Further, the outcome in assay [14], in assay [15], in assay [16], in assay [17], in [18] and in assay [19] was inactive. Besides, in [20], the call was inactive. For the same compound, in [10], the concentration at half-maximal activity (AC50) was 8.28 µM (active).

Take `[Cl-].[Cl-].[Cl-].[Yb+3]`: the result in assay [1], in [2], in [3], in assay [4], in [5] and in assay [6] was inactive. Besides, the outcome in assay [7], in [8], in assay [9], in [10], in assay [11] and in assay [12] was inactive. Also, the compound was classed as inactive in [13], in [14], in [15], in [16], in [17] and in assay [18]. In addition, the call in assay [19] and in assay [20] was inactive.

For the compound `O=[N+]([O-])C=Cc1ccccc1`, the result in assay [1], in [4], in assay [6], in assay [9], in assay [14] and in assay [16] was inactive. Further, the compound was classed as inactive in assay [19]. The AC50 is 29.6 µM (active) in assay [2]; 21.4 µM (active) in assay [3]; 25.5 µM (active) in [5]; 31.2 µM (active) in assay [7]; 27.6 µM (active) in [8]; 56.8 µM (active) in [10]. Besides, the AC50 was 20.1 µM (active) in assay [11]; 21.2 µM (active) in assay [12]; 33.4 µM (active) in [13]; 18.9 µM (active) in assay [15]; 20.3 µM (active) in [17]; 22.9 µM (active) in assay [18]. Further, the half-maximal activity concentration (AC50) in assay [20] was 18.5 µM (active).

(Values after PubChem BioAssay (EPA / NIEHS).)
